Test in all cases: NCI-60 one-dose screen, 48 h (100 = growth as untreated, 0 = no growth, -100 = all killed)
What all share (conditions): 10 µM unless noted

Test [1] deals with NCI-H23 lung.
For test [2], the system named is NCI-H226 lung.
The test system of test [3] is NCI-H322M lung.
The test system of test [4] is HOP-62 NSCLC.
The subject of test [5] is NCI-H460 lung.
Test [6] has as its system HOP-92 NSCLC.
For test [7], the system named is NCI-H522 lung.
Test [8] deals with A549/ATCC NSCLC.
The test system of test [9] is 786-0 renal.
Test [10] concerns COLO 205 colon.
The subject of test [11] is K-562 leukemia.
Test [12] relates to MALME-3M melanoma.
In test [13] the test system is MDA-MB-231 breast.
Test [14] relates to RXF 393 renal.
The test system of test [15] is SF-295 CNS.
The subject of test [16] is SF-539 CNS.
The subject of test [17] is UACC-257 melanoma.
Test [18] concerns DU-145 prostate.
In test [19] the test system is SF-268 CNS.

The source of these data is PubChem BioAssay (NCI).

The panel holds about 83,000 compounds, 20% with a hit somewhere; the sample as a whole holds those more often.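 Single-dose data. Exposure time 48 hours. Values below 10 considered active.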 Unmarked numbers belong to inactive results. Activity calls are given as the source filed them.

Consider `Cc1cc(C)on1`, for which the growth in test [1] was 109%; in test [2], 103%; in [3], 111%; in [4] it was 111%; in test [5], 116%; in [6], 89.3%. The growth in [7] is 107%; in test [8] it was 97.9%; in test [9] it was 101%; in [10], 112%; in test [11], 102%; in test [12] it was 112%. Besides, the growth was 104% in [13]; 101% in test [14]; 115% in [15]; 103% in [16]; 91.6% in test [17].
In the case of `CN1CCN(C2=C(Cl)C(=O)c3ccccc3C2=O)CC1`, the growth was 55.5% in test [1]; 94.2% in test [2]; 97.4% in test [3]; 94.9% in [4]; 92.3% in test [5]; 102% in [6]. The growth was 25.1% in test [7]; 81.4% in [8]; 84.7% in test [9]; 81.4% in [10]; 23.1% in test [11]; 4.5% (active) in test [12]. Also, the growth in [13] was 41.6%; in test [14], 101%; in test [15], 84.1%; in test [16] it was 105%; in [17] it was 56.5%.
Regarding `CC(=O)c1sc(-c2ccccc2)cc1N`, the growth is 101% in test [1]; 96.6% in test [2]; 96.9% in [3]; 94.4% in test [4]; 102% in [5]; 97.7% in test [6]. Also, the growth in test [7] was 72.5%; in test [8], 76%; in test [9], 92.7%; in test [10] it was 109%; in test [18] it was 102%; in test [12], 112%. For the same molecule, the growth is 99.6% in [13]; 107% in [14]; 104% in test [19]; 99.7% in [15]; 97.1% in test [16]; 90.6% in test [17].
On to `COc1ccc(N(C)c2nc(Cl)nc3cnn(C)c23)cc1`, for which the growth in test [1] is 34.4%; in test [2], 1% (active); in test [3] it was 34.1%; in test [4], 21.9%; in test [5], 7.51% (active); in test [6] it was 28.6%. The growth is -27.6% (active) in test [7]; 10.8% in test [8]; 8.74% (active) in [9]; -68.3% (active) in [10]; 7.13% (active) in test [18]; 75.3% in [12]. Also, the growth in [13] is 19.2%; in test [14], 44.8%; in [19], 29.1%; in test [15], 17.9%; in test [16], -9.34% (active); in test [17], 38.1%.
`COc1cc(-c2cc(-c3ccc(Nc4nc(Nc5ccccc5)nc(Nc5ccc(Cl)cc5)n4)cc3)nc(N)n2)cc(OC)c1OC`: the growth was 46.9% in test [1]; 75.6% in [2]; 81.9% in test [3]; 47.2% in [4]; 65.8% in test [5]; 42.4% in test [6]. The growth in [7] was 66.3%; in [8], 79.3%; in test [9], 44%; in test [18] it was 94.7%; in test [11] it was 23.8%; in test [12], 59.9%. Moreover, the growth in test [13] was 59%; in [14] it was 78.1%; in test [19], 86.6%; in test [15], 70.5%; in test [16], 77.4%; in test [17] it was 99.4%.
Turning to `CCCCCCNC(=O)c1cc(NCc2cc(O)ccc2O)ccc1O`, the growth in [1] is 87.5%; in test [2] it was 92.3%; in test [3] it was 89.2%; in [4] it was 70.9%; in test [5] it was 94.5%; in test [6] it was 24%. Also, the growth was -62.3% (active) in test [7]; 70.5% in test [8]; 45.9% in test [9]; 96.9% in [10]; 92.6% in [18]; 67.4% in [12]. Further, the growth is 45.2% in test [13]; 37.4% in [14]; 53.8% in [19]; 95.8% in test [15]; 11.8% in [16]; 56.1% in test [17].
As to `N#Cc1c(N)nc2c(nnn2-c2cccc(Br)c2)c1N`, the growth in [1] is 89.5%; in test [2], 95.7%; in test [3], 97.6%; in test [4], 94.8%; in [5] it was 97.1%; in test [6], 82.2%. For the same molecule, the growth is 86% in test [7]; 92.6% in [8]; 105% in test [9]; 105% in test [10]; 109% in test [18]; 115% in [12]. Besides, the growth in [13] is 89%; in test [14], 111%; in test [19], 97.1%; in test [15], 107%; in test [16], 105%; in [17], 106%.
Turning to `NS(=O)(=O)c1cn(-c2ncnc3nc[nH]c23)ccc1=O`, the growth in test [1] was 94.2%; in test [2] it was 78%; in [3], 94.5%; in [4], 94.9%; in [5], 112%; in [6] it was 82.7%. Also, the growth was 51.2% in [7]; 36% in test [8]; 96.9% in test [9]; 103% in test [18]; 84.6% in test [11]; 82.9% in test [12]. Also, the growth was 89.3% in test [13]; 130% in [14]; 93.3% in test [19]; 49.3% in [15]; 105% in [16]; 138% in test [17].
Turning to `COc1ccc(-c2cn(-c3cccc(C(=O)/C=C/c4cc(OC)c(OC)c(OC)c4)c3)c(=O)[nH]2)cc1`, the growth is -2.28% (active) in [1]; 32.9% in test [2]; 106% in test [3]; 229% in test [4]; -44.1% (active) in test [5]; -3.4% (active) in [6]. The growth in test [7] is -38.7% (active); in [8] it was 46.4%; in [9] it was -89.4% (active); in test [18], 1.51% (active); in test [11], 0.142% (active); in test [12] it was 66.2%. Moreover, the growth was 19.4% in test [13]; -52.8% (active) in test [14]; 20.1% in [19]; 26.4% in test [15]; -89.1% (active) in test [16]; 22.8% in test [17].
As to `O=C(NC1CCOCC1)c1ccc2c(c1)CN(c1ncc(Cc3cccc(-n4cccn4)c3)s1)CC2`, the growth was 57.7% in test [1]; 62% in [2]; 87.8% in test [3]; 104% in [4]; 79.9% in [5]; 44.9% in [6]. Moreover, the growth in test [7] was 38.8%; in [8], 76%; in [9], 68.7%; in test [18], 88.2%; in test [11] it was 58.7%; in [12], 64.1%. In addition, the growth in test [13] is 37.1%; in test [14], 73.7%; in test [19] it was 80.4%; in [15], 62.5%; in test [16], 64.2%; in test [17], 62.6%.
With `COc1ccc(/C=C(\C#N)n2nnc3cc(F)c(F)cc32)c(OC)c1OC`, the growth in [1] was 71.8%; in test [2], 83%; in [3], 76%; in test [4], 82.9%; in [5], 71.4%; in [6], 83.5%. Also, the growth is 51.4% in test [7]; 84.2% in [8]; 93.9% in [9]; 24.5% in [18]; 23% in test [11]; 93.4% in test [12]. In addition, the growth in [13] was 61.7%; in test [14], 41.1%; in [19] it was 83.5%; in test [15], 105%; in [16] it was 92.1%; in test [17] it was 64.4%.
For the molecule `CCc1cc(Cc2cc(CC)cc(C(C)(C)C)c2O)c(O)c(C(C)(C)C)c1`, the growth in test [1] is 17.5%; in test [2], 48.6%; in [3] it was 50%; in test [4], 34.7%; in [5], 4.34% (active); in test [6], -22.6% (active). Further, the growth is 22.2% in test [7]; 23.8% in test [8]; 23.6% in test [9]; 43.1% in [18]; 8.51% (active) in [11]; 19.5% in test [12]. In addition, the growth is 13.8% in test [13]; 5.58% (active) in test [14]; 37.6% in [19]; -2.11% (active) in test [15]; 39.6% in test [16]; 46.7% in test [17].
